Screening results deposited in PubChem BioAssay by National Center for Advancing Translational Sciences (NCATS).
A selection: hits, their analogues and other compounds. The true share with any hit is near 3%.
LDHA inh: qHTS assay for inhibitors of human lactate dehydrogenase; hit rate 0.15% among 480,000; purified LDHA, NADH/diaphorase-resazurin fluorescence; hits give low values; activity change, % (values are at about 110 or 230 µM); in the data active = activity change below about -30%; inconclusive = mostly about -25% to -30%;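 also: plate controls were DMSO wells for no effect and wells without enzyme for full effect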
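LDH5 2 nM; NADH 0.06 mM, pyruvate 0.2 mM; 200 mM Tris pH 7.4, EDTA, Tween-20; 5 min RT. Detection: diaphorase 0.133 mg/mL + resazurin 37 µM, fluorescence ex540/em590 at 0 and 20 min; normalized to enzyme-free and DMSO wells.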
KCNH2 3.1 block: qHTS for Inhibitors of KCHN2 3.1: Mutant qHTS; hit rate 0.95% among 340,000; Potassium voltage-gated channel subfamily H member 2, brain isoform KCNH2 3.1 (human); activity change, % (tested at about 1.8 µM); U2OS KCNH2 3.1, thallium flux FluxOr; hits give low values;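 active = maximum activity change below -70%; inconclusive = maximum activity change from -70% to -50%; inactive = maximum activity change above -50%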;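 also: thallium influx rate constant from kinetic fluorescence after stimulation buffer; % is scaled to controls: 0 for no effect and ±100 for the full control effect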
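Steps: virus added to U2OS suspension (4 h, RT, dark); medium with 10% FBS added, cells plated, 37 C overnight; FluxOr/Red40 loading buffer 45 min RT; stimulation buffer, 2 min kinetic read; rate constant normalized.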
ALOX12 inh: Primary qHTS assay for inhibitors of human arachidonate 12S-lipoxygenase (ALOX12): Round 2 | Polyunsaturated fatty acid lipoxygenase ALOX12 (Homo sapiens), P18054 | purified 12hLO, xylenol orange hydroperoxide absorbance | Potency, µM (series often up to 108 µM), for inactives: at the highest dose activity change, negative = inhibition, most hits filed as inhibitors | hit rate 1.1% among 580,000; active = well fitted inhibition curve with a large enough effect; inconclusive = small, poorly fitted or top-dose-only effect, or another doubt; inactive = no such curve, though single readings can be large or run the other way; also: potency is read from the fitted curve at half-maximal effect; % is scaled to controls: 0 for no effect and ±100 for the full control effect
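Purified human 12hLO (150 nM final) in 25 mM Hepes, 0.01% Triton X-100, pH 7.0 was preincubated 15 min at room temperature with compound. Then 40 uM arachidonic acid was added, 30 min. Hydroperoxide was read by Fe-XO absorbance ratio 573/405 nm.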
Chronic BCR inh: qHTS Assay to Find Inhibitors of Chronic Active B-Cell Receptor Signaling; ABC-DLBCL IkBa-CBG/CBR reporter, luminescence ratio, 4 h; Potency, µM (doses to about 46.1 µM), for the others: at the top dose activity change, negative = inhibition, most hits filed as inhibitors; hit rate 0.05% among 340,000; active = well fitted inhibition curve with a large enough effect in the signal ratio, with a control signal flat, not every such curve was filed as active; inconclusive = small, poorly fitted or top-dose-only effect, or effect the other way, or a change in a side signal; the % refers to the signal ratio;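 also: potency is read from the fitted curve at half-maximal effect; plate controls were basal doxycycline-induced cells for no effect and cells given 10 µM MG132 for full effect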
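Doxycycline induced both beetle luciferases in TMD8 lymphoma cells; IKK-driven degradation limits the IkappaBalpha-fused green signal, while red luminescence normalises for cell number and nonspecific effects. Compounds tested up to 46 uM, 4 hrs.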
hERG WT inh: qHTS for Inhibitors of KCHN2 3.1: Wildtype qHTS. Voltage-gated inwardly rectifying potassium channel KCNH2 (Homo sapiens), Q12809. AID 720551, 2013. activity change, % at 1.84 µM. hit rate 0.37% among 340,000. U2OS, BacMam KCNH2, thallium flux FluxOr; hits give low values;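 active = maximum activity change below -70%; inconclusive = maximum activity change between -70% and -50%; inactive = maximum activity change above -50%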; also: % is scaled to controls: 0 for no effect and ±100 for the full control effect
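U2OS cells were transduced with wild-type KCNH2 virus (2.03 x 10^8 / mL) for 4 h at room temperature, then cultured overnight at 37 C. Thallium flux was read with FluxOr dye. Rate constants were normalized to DMSO controls.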
ClpP mod: qHTS Assay for Activators of ClpP; ATP-dependent Clp protease proteolytic subunit (Bacillus subtilis (strain 168)), P80244; AID 651965, 2013; purified B. subtilis ClpP, FRET peptide cleavage, 20 min; hit rate 1.9% among 340,000; Potency, µM (series often up to 57.5 µM), without a hit: at the highest dose activity change, negative = active; active = well fitted falling curve with a large enough effect; inconclusive = small, poorly fitted or top-dose-only effect; inactive = no such curve, though single readings can be large or run the other way; also: potency is read from the fitted curve at half-maximal effect; the source files actives as falling curves though it sought activators and does not explain the sign; nearly all actives have a fitted effect of over 65% in size
Target sequence (P80244 whole entry, looked up): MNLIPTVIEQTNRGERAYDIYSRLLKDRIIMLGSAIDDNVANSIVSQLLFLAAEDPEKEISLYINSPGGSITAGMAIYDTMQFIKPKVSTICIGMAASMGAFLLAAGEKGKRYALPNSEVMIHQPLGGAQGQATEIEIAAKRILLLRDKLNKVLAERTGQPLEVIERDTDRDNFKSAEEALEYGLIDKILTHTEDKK
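ClpP 10 microg/mL final, pH 8 Tris/KCl buffer with BSA, glycerol, Tween-20; compound pinned in; FRET-FV substrate; RT 20 min; Ex320/Em430; ΔFRET vs ADEP 5.8 microM, DMSO, no enzyme.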
Starred values were filed as active, the others as inactive; ? = inconclusive; nt = no result given; ! = not active in a repeat; [ ] = another dose, or the depositor's remark.

SMILES	LDHA inh	KCNH2 3.1 block	ALOX12 inh	Chronic BCR inh	hERG WT inh	ClpP mod
COc1ccc(C2Cn3nnc(C(=O)N4CCC(C(=O)NCCc5cccs5)CC4)c3CO2)cc1 (stereo not given)	nt	nt	8%	nt	nt	nt
CN1CCc2nc3sc(C(=O)c4ccc(F)cc4)c(N)c3cc2C1	5	nt	?	nt	nt	-5%
Cc1cccc(-n2c(N)c(-c3nc4ccccc4n3C)c3nc4ccccc4nc32)c1	-11	-96*	-13%	-3%	-134*	8%
CC(=NNC(=S)SCc1ccccc1)c1ccccn1	1	-7	?	nt	-5	1%
O=C(c1ccc(C(F)(F)F)cc1)N1CCC(=O)N(C(COCc2ccc(C(F)(F)F)cc2)Cc2ccccc2)CC1 (stereo not given)	6	-112*	-28%	?	1	3%
CC(CO)Nc1nc2c(c(=O)n(Cc3ccccc3Cl)c(=O)n2C)n1C (stereo not given)	1	nt	-2%	nt	nt	nt
Cc1cc(C)cc(C(=O)Nc2ccc(-c3cn4cccnc4n3)cc2)c1	3	nt	-9%	nt	nt	4%
Cc1c(C(=O)NNC(=O)c2csc(N3CCOCC3)n2)oc2ccccc12	3	-2	1%	?	-5	-4%
CCCn1nc(C)cc1CN(CC)C(=O)c1cc[nH]c1C1CCCNC1 (stereo not given)	nt	nt	39%	nt	nt	nt
CCn1c(COc2cccc3cccnc23)nnc1SCC(=O)OC	4	6	?	2%	-8	-22%
COc1cccc2c1cc1c(=O)n(CC(=O)NC3CCCCC3)nc(C)n12	-11	-13	-29%	3%	5	32µM*
CC(=O)C1=C(O)C(=O)N(c2cc(C(C)(C)C)on2)C1c1ccc(Br)cc1 (stereo not given)	10	-82*	45µM*	5%	2	-13%
Cc1ncsc1C(=O)N1N=C2/C(=C/c3ccccc3)CCCC2C1c1ccccc1 (stereo not given)	-1	-14	-8%	-23%	-7	35µM*
Clc1ccc(-c2nc3ccc(Cl)cn3c2Cc2cccc(Cl)c2)cc1	-5	nt	-93%	nt	nt	4%
COc1ccc(-n2cccc2/C=C/[N+](=O)[O-])cc1	13	3	?	?	3	-5%
O=C(O)c1ccccc1C(=O)c1ccc(Sc2ccc(Cl)cc2)c([N+](=O)[O-])c1	-6	4	164%	?	0	nt
O=[N+]([O-])c1ccc(OCCCOc2cccc3cccnc23)cc1	-6	-80*	-5%	?	-19	nt
Cc1ccccc1C(=O)Nc1ccc2oc(-c3ccccc3F)nc2c1	1	nt	11%	nt	nt	nt
Cc1nn(C)c(C)c1CN(C)C(=O)Cn1nc(C(F)(F)F)c(Cl)c1C	-2	nt	15%	nt	nt	nt
COc1cccc(NC(=O)c2cc(CN3C(=O)c4ccccc4C3=O)ccc2OC)c1	-7	-23	-18%	0%	6	10µM*
CCOCCCn1c(=NC(=O)c2cccnc2)c(C(=O)OCC)cc2c(=O)n3ccccc3nc21	-2	0	?	8%	0	20µM*!
CCCCn1c(N)c(N(CCOC)C(=O)c2cc(-c3ccc(OC)cc3)nc3ccccc23)c(=O)[nH]c1=O	-9	4	?	-3%	7	11µM*
O=C(CCc1nc(-c2ccccc2)c(-c2ccccc2)o1)OCc1ccc(Cl)cc1	-2	-4	0%	15%	-7	32µM*
COc1ccc2c3c(c(=O)oc2c1OCC(N)=O)CCCC3	1	3	0%	1%	8	28µM*
Cc1ccc2[nH]c3c(c2c1)CN(C(=O)CN1CCN(C(=O)c2ccco2)CC1)CC3	nt	nt	?	-11%	nt	nt
CCCCCCCNC(=O)COc1ccc2c(c1)C(=O)CC(C)(C)O2	-3	-2	0%	?	-10	28µM*
CC(C)(CNC(=O)c1ccc([N+](=O)[O-])c(Cl)c1)CNC(=O)c1ccc([N+](=O)[O-])c(Cl)c1	-5	-24	12%	?	11	16µM*
COc1cccc(C=C(C#N)C(=O)c2ccccc2)c1	-4	nt	?	nt	nt	-4%
